From PubChem BioAssay (NCATS) come the findings set out here.

Unmarked numbers belong to inactive results. Inconclusive results are not listed. Activity calls are given as the source filed them. Unless noted, calls follow the shape of the dose curve; as a rule, active = well fitted curve in the direction sought with a large enough effect; inconclusive = small, poorly fitted or top-dose-only effect, or another doubt; inactive = no such curve, though single readings can be large; an effect the other way counts as inactive or inconclusive.

Assay [1] can be described thus: qHTS to identify inhibitors of the type 1 interferon - major histocompatibility complex class I in skeletal muscle: primary screen against the NCATS LOPAC collection (AID 1347405).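 Also: human myoblasts with HiBiT tag on endogenous HLA-B stimulated by IFN-beta; lytic HiBiT luminescence reporting HLA-B protein level.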 In a few lines:
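First, engineered myoblasts carrying HLA-B-HiBiT were seeded in medium lacking dexamethasone with 4 ng/ml IFN-beta. After 1 hr, compounds were pinned in (top 46 uM final, 7 points). After 24 hrs at 37 C, luminescence was measured following 10 min lysis.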
Background: In qHTS, concentration-response curves come from the screen itself.

Assay [2] is described as follows: qHTS to identify inhibitors of the type 1 interferon - major histocompatibility complex class I in skeletal muscle: primary screen against the NCATS Pharmaceutical Collection (AID 1347407). The essentials: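 Luminescence from HiBiT-tagged endogenous HLA-B*08:01 served as the read-out of IFN-beta-induced MHC class I in CRISPR-engineered C25cl48 myoblasts. Cells received 4 ng/ml IFN-beta plus compound (high final 46 uM, […]) for 24 h.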

Assay [3] is described as follows: qHTS for inhibitors of adenylyl cyclases using a fission yeast platform: a pilot screen against the NCATS LOPAC library (AID 1347410). In a few lines:
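Fission yeast qHTS: CHP2027 cells (AC9-GNAS-PDE4D2, fbp1-GFP), 5x10^6 cells/mL working density, EMM + His/Lys/Ura; LOPAC at up to 57 µM final; 18 h dark, 30C; GFP by laser cytometry. DPI positive control, DMSO vehicle.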

Assay [4] has as its target Protein phosphatase 1D (Homo sapiens) (UniProt O15297). Briefly: RapidFire Mass Spectrometry qHTS Assay for Modulators of WT P53-Induced Phosphatase 1 (WIP1) (AID 1347424). Also: series mostly up to about 63 µM. The essentials: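 RapidFire MS readout of dephosphorylated VEPPL-S-QETFS product, with 1 uM isotope-labelled peptide standard. Reaction: 10 nM WIP1, 2 uM phosphopeptide substrate, 5 min, room temperature, after 1 h compound preincubation; stopped with 0.5% formic acid.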

Assay [5] has the same target. Briefly: Rhodamine-PBP qHTS Assay for Modulators of WT P53-Induced Phosphatase 1 (WIP1) (AID 1347425). In a few lines: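 WIP1 (5 nM final) was preincubated with compound for 1 hour at room temperature. It then dephosphorylated 10 uM VEPPL-pS-QETFS peptide in Tris-HCl pH 7.5 with 30 mM MgCl2. Released Pi was detected by 10 uM Rh-PBP fluorescence (ex 525/em 598 nm) read at 1-min intervals for 11 min, as delta f1 - f0.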

The nature of assay [6]: Validation qHTS assay for inhibitors of Activation Induced Cytidine Deaminase (AID): UDG Counterscreen signal (AID 1347427). The essentials: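 Fluorescence at 560 nm excitation, 665 nm emission reports UDG signal after 250 mM NaOH (2x) addition and 30 min. Enzymes (AID 1 uM, UDG 2 U/mL, at 4/3x) preincubated 10 min with compound, then 4 h with 4x 250 nM DJC20/DJC23 substrate at room temperature.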

Assay [7] deals with Single-stranded DNA cytosine deaminase (Homo sapiens) (UniProt Q9GZX7). As to the kind of experiment: Validation qHTS assay for inhibitors of Activation Induced Cytidine Deaminase (AID): AID signal (AID 1347429). In a few lines:
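Steps: dispense AID with UDG; pin-transfer compound up to 114 uM final; add DJC20/DJC23 substrate and hold 4 hr at room temperature; add NaOH, hold 30 min; read FRET signal (540/590 nm).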

Assay [8] can be described thus: Primary qHTS for inhibitors of La Crosse Virus (LACV) - induced cell death in SH-SY5Y cells (AID 1508616).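 Also: top concentration of the series differs between compounds; higher means more rescue of cells from virus-induced death.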 The essentials:
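SH-SY5Y, 6000 cells/well; cpd via pin tool in DMSO; LACV 0.01 MOI; 6 d 37C 5% CO2; ATPLite, 5 min RT; luminescence normalized to ±virus DMSO controls.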

The target in assay [9] is Calcium and integrin-binding protein 1 (Homo sapiens) (UniProt Q99828). Briefly: Validation qHTS for Identification of Calcium Integrin Binding protein 1 (CIB1) Competitor (AID 1508618). The essentials: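 Fluorescence polarization with 1 uM CIB1-GST and 100 nM FITC-alphaIIb peptide in HEPES pH 7.4, NaCl, 5 mM CaCl2, Tween20. Compounds at up to 114 uM final, preincubated with protein 15 min; read after 15 min more at RT.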
Calcium and integrin-binding protein 1 (Homo sapiens), sequence (Q99828 whole entry, looked up): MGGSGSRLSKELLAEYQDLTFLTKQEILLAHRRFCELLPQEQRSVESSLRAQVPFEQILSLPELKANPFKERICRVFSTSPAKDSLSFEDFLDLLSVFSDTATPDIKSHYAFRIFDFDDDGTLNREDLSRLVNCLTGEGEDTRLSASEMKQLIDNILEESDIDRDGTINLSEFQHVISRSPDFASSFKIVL

Assay [10] shares this target. Briefly: Primary qHTS for Identification of Calcium Integrin Binding Protein 1 (CIB1) Competitor (AID 1508620). Also: top concentration of the series differs between compounds. In a few lines: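 Fluorescence polarization competition: GST-tagged CIB1 (1 uM final) preincubated with compound 15 min at room temperature, then FITC-labelled alphaIIb peptide (100 nM final) added. After 15 min at room temperature, polarization read at Ex 480/Em 540.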

A short description of assay [11]: Primary qHTS for small molecule stabilizers of the endoplasmic reticulum resident proteome: Secreted ER Calcium Modulated Protein (SERCaMP) assay (AID 1508630). The essentials: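 The SH-SY5Y reporter protocol was run at 3 concentrations up to 38.3 uM (primary) or 11 concentrations (follow-up): 16 h compound, 100 nM thapsigargin for 4 h, then extracellular luciferase luminescence.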

Assay [12] deals with Cytochrome P450 2D6 (Homo sapiens) (UniProt P10635). Briefly: Cytochrome P450 family 2 subfamily D member 6 (CYP2D6) small molecule antagonists: luciferase biochemical (cell-free) qHTS assay (AID 1645840; active = well fitted curve in the direction sought with a large enough effect in the repeat runs; an effect the other way counts as inactive or inconclusive; also: nearly all actives have a fitted effect of over 55% in size; also: potency is read from the fitted curve at half-maximal effect). In a few lines: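 P450-Glo CYP2D6 system: proluciferin substrate converted by enzyme to luciferin, read by luminescence proportional to activity. Enzyme-substrate mix with compound 10 min at room temperature, then NADPH regeneration 1 h before detection reagent.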
Cytochrome P450 2D6 (Homo sapiens), sequence (P10635 whole entry, looked up): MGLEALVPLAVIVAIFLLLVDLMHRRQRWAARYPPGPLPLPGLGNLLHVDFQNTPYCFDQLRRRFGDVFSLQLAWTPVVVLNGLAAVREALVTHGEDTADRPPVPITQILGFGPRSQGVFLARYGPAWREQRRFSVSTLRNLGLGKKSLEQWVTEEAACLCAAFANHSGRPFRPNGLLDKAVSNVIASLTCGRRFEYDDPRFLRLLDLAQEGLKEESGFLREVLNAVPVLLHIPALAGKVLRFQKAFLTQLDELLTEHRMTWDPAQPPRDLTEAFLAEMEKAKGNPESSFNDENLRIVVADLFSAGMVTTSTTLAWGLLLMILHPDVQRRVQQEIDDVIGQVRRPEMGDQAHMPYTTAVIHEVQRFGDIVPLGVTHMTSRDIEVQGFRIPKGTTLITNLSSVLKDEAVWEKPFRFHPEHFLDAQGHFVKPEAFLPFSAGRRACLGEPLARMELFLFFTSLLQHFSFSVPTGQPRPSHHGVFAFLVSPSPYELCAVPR

Assay [13] addresses Cytochrome P450 2C9 (Homo sapiens) (UniProt P11712). Briefly: Cytochrome P450 family 2 subfamily C member 9 (CYP2C9) small molecule antagonists: luciferase biochemical (cell-free) qHTS assay (AID 1645842; active = well fitted curve in the direction sought with a large enough effect in the repeat runs; an effect the other way counts as inactive or inconclusive; also: nearly all actives have a fitted effect of over 55% in size; also: potency is read from the fitted curve at half-maximal effect). The essentials:
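P450-Glo CYP2C9 system: proluciferin substrate with enzyme in mix containing 0.4% BSA, 10 min at room temperature, then NADPH regeneration solution added and incubated 1 h at 37C. Detection reagent stopped reaction; luminescence read after 20 min as RLU.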

The target of assay [14] is Papain (Carica papaya) (UniProt P00784). As to the kind of experiment: Primary qHTS assay for inhibitors of the protease papain (AID 1645873).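 Also: papain turnover of Z-FR-AMC read as the AMC fluorescence gain over 10 min; series mostly up to about 50 µM.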
Papain (Carica papaya), sequence (P00784 whole entry, looked up, the tested form may be a part): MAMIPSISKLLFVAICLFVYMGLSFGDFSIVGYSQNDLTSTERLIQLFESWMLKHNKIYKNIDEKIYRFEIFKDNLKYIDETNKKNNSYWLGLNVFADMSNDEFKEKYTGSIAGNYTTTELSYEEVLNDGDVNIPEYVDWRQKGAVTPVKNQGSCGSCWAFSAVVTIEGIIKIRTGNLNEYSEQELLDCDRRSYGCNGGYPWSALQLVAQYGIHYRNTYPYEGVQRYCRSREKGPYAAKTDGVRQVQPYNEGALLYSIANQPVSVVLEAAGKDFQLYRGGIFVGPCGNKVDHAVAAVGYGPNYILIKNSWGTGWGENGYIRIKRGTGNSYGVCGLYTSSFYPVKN
Assay [15] is described as follows: Primary qHTS for inhibitors of nuclear receptor binding SET domain protein 2 (NSD2) in an isogenic RCH-ACV NSD2 p.E1099K mutant (9B) (AID 1645876). Also: nearly all actives have a fitted effect of over 70% in size.
Assay [16] is described as follows: A High-Content qHTS Against Drug Library for the Identification of Small Molecules that Inhibit DYT1 Early Onset Primary Dystonia-Associated Cell Pathology (AID 1645839; calls by dose curve; also: series mostly up to about 46 µM). In a few lines:
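Cells were seeded and left for 24 h, then dosed with compound alongside tetracycline induction of mutant EGFP-TorsinA. They were incubated for 48 h, fixed in 4% paraformaldehyde, permeabilized and imaged for mislocalization (%pathology) and cell count.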

The target of assay [17] is Cytochrome P450 3A4 (Homo sapiens) (UniProt P08684). Briefly: Cytochrome P450 family 3 subfamily A member 4 (CYP3A4) small molecule antagonists: luciferase qHTS assay (AID 1645841; active = well fitted curve in the direction sought with a large enough effect in the repeat runs; an effect the other way counts as inactive or inconclusive; also: nearly all actives have a fitted effect of over 45% in size). The essentials: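 P450-Glo CYP3A4 enzyme with proluciferin substrate preincubated 10 min with compound at room temperature, then NADPH regeneration 1 h. Luciferin detection reagent added for 20 min; luminescence recorded. Ketoconazole positive control.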
Cytochrome P450 3A4 (Homo sapiens), sequence (P08684 whole entry, looked up): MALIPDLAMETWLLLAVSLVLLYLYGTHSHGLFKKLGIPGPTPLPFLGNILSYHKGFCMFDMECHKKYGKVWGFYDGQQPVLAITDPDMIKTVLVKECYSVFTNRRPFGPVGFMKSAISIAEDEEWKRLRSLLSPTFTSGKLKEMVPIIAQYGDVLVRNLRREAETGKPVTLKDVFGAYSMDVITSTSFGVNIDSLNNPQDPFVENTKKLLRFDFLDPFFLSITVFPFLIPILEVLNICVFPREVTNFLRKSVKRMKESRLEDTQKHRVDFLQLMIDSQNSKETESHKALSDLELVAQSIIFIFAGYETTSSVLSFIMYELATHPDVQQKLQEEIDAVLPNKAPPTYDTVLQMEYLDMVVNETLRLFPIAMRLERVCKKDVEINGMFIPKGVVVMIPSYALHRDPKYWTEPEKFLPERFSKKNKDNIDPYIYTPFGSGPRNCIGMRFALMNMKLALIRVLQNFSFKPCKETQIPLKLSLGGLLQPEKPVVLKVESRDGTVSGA

Cytochrome P450 2C9 (Homo sapiens), sequence (P11712 whole entry, looked up): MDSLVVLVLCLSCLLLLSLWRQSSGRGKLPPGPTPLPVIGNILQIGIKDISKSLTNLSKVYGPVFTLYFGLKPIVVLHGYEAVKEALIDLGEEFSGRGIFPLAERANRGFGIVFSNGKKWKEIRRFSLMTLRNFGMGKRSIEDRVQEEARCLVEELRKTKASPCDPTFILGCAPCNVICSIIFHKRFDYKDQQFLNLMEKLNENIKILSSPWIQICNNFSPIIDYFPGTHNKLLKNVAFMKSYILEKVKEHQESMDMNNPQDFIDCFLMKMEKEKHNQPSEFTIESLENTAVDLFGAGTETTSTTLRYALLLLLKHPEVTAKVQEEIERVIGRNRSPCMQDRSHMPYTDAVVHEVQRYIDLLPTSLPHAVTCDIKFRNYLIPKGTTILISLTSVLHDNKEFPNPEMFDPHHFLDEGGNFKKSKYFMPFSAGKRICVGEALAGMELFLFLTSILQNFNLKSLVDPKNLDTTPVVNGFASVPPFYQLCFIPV
Single-stranded DNA cytosine deaminase (Homo sapiens), sequence (Q9GZX7 whole entry, looked up): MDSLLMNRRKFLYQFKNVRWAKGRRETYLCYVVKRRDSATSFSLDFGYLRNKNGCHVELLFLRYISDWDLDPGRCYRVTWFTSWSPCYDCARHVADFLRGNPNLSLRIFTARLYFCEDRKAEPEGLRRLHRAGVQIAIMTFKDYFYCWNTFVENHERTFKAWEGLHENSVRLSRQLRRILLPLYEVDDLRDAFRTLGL
Protein phosphatase 1D (Homo sapiens), sequence (O15297 whole entry, looked up): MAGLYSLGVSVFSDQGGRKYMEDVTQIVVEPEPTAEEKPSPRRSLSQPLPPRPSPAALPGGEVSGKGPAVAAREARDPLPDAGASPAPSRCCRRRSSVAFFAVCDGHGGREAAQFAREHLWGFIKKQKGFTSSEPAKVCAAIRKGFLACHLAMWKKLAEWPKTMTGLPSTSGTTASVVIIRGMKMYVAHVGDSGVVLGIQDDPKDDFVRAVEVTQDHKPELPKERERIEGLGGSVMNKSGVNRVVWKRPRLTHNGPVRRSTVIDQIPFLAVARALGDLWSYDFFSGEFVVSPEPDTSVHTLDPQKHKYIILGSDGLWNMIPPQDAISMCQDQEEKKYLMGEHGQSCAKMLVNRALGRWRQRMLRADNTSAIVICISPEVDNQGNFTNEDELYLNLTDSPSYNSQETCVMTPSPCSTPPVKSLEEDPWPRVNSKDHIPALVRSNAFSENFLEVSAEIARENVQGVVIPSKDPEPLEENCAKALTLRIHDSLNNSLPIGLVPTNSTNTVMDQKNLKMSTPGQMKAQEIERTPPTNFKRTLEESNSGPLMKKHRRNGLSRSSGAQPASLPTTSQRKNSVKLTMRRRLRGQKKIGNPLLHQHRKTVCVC

With `C[C@]12CCC(=O)C=C1CC[C@@H]1[C@@H]2CC[C@@]2(C)[C@H]1CC[C@]2(O)C(=O)CO`, the Potency entry in assay [1], in assay [2], in assay [4], in assay [7], in [8] and in assay [10] was “inactive” each time. Also, the Potency result in [11], in assay [12] and in assay [13] was “inactive” throughout. In addition, the compound was classed as inactive in [3], in assay [5], in assay [6] and in assay [9].
As to `C[C@]12CC[C@@H]3c4ccc(O)cc4C[C@@H](CCCCCCCCCS(=O)CCCC(F)(F)C(F)(F)F)[C@H]3[C@@H]1CC[C@@H]2O` (some centres undefined), the Potency result in [1], in [2], in assay [4], in [7], in [8] and in [10] was “inactive” throughout. The Potency entry in assay [11], in assay [12], in assay [14] and in assay [15] was “inactive” throughout. For the same compound, the call in assay [3], in [5], in assay [6] and in assay [9] was inactive. Moreover, in assay [13], the Potency was 1380 nM (active).
With `CN(C)C(=O)Oc1cccc([N+](C)(C)C)c1`, the Potency result in assay [1], in assay [2], in assay [4], in assay [7], in [8] and in [10] was “inactive” in each case. Further, the Potency entry in [11], in [16], in [12], in [13], in assay [14] and in [15] was “inactive” each time. For the same compound, the call in [3], in assay [5], in assay [6] and in [9] was inactive.
Consider `CC(=O)Nc1nnc(S(N)(=O)=O)s1`, for which the Potency result in assay [1], in assay [2], in [4], in [7], in assay [8] and in assay [10] was “inactive” each time. Also, the Potency entry in [11], in assay [12], in assay [13], in assay [14] and in assay [15] was “inactive” throughout. In addition, the compound was classed as inactive in assay [3], in [5], in assay [6], in assay [9] and in assay [17].
For the compound `CN=C(NC#N)NCCSCc1nc[nH]c1C`, the Potency entry in assay [1], in assay [2], in [4], in assay [7], in [8] and in assay [10] was “inactive” each time. Besides, the Potency result in assay [11], in assay [14] and in assay [15] was “inactive” throughout. The compound was called inactive in [3], in assay [5], in assay [6] and in assay [9]. Moreover, in assay [13], the Potency is 13800 nM (active).
As to `CCN(CC)CCNC(=O)c1ccc(NC(C)=O)cc1`, the Potency result in [1], in assay [2], in assay [4], in assay [7], in assay [8] and in [10] was “inactive” each time. For the same compound, the Potency result in assay [11], in assay [16], in assay [13], in [14] and in [15] was “inactive” each time. For the same compound, the compound was called inactive in assay [3], in assay [5], in assay [6] and in assay [9].
As for `NC1=NCC2c3ccccc3Cc3ccccc3N12` (centres undefined), the Potency entry in [1], in [2], in assay [4], in [7], in assay [8] and in [10] was “inactive” throughout. Further, the Potency result in assay [11], in [16], in assay [13] and in assay [14] was “inactive” in each case. In addition, the call in [3], in assay [5], in assay [6] and in assay [9] was inactive. Further, in [12], the Potency is 1550 nM (active).
With `Cc1scc2c1N(C(=O)CN1CCN(C)CC1)c1ccccc1NC2=O`, the Potency result in assay [1], in assay [2], in assay [4], in assay [7], in assay [8] and in assay [10] was “inactive” throughout. The Potency entry in assay [11], in assay [12], in assay [13], in assay [14] and in assay [15] was “inactive” each time. The result in assay [3], in assay [5], in assay [6] and in assay [9] was inactive.
